Results taken from PubChem BioAssay (Tox21).
Records with an inconclusive call do not appear. Where a call stands in place of a potency, no number is given. The source made the active and inactive calls. Calls follow the shape of the dose curve; as a rule, active = well fitted activation curve with a large enough effect in the signal ratio in the repeat runs (not every such curve was filed as active); inconclusive = weak or mixed curves; inactive = flat fitted curve, though single readings scatter; the % refers to the signal ratio.

Test: qHTS assay to identify small molecule agonists of H2AX (AID 1224845)
Conditions: CHO-K1 phospho-H2AX Ser139 HTRF, 3 h; series mostly up to 154 µM
From the text: National Center for Advancing Translational Sciences [NCATS]
NIH Chemical Genomics Center [NCGC]
U.S. Environmental Protection Agency [EPA]
National Institutes of Environmental Health Sciences [NIEHS]
National Toxicology Program [NTP]
U.S. Food and Drug Administration [FDA]
HTRF phospho-H2AX (Ser139) assay (Cisbio Bioassays, US) enables the quantitative detection of the histone variant H2AX when phosphorylated on serine 139. When double-stranded DNA breaks, either by ionizing radiation or endogenous physiological processes, H2AX becomes phosphorylated at Ser139. This phospho-Ser139 serves as a sensitive biomarker for the detection of such breaks, localizing the site of DNA repair. So, HTRF phospho-H2AX Ser139 is a pertinent assay to study genome stability, the cell cycle, DNA repair, and it serves as a biomarker for cancer, and to understand aging. Wild type CHO-K1 cells were used to identify the inducers of Phospho-H2AX Ser 139 from the Tox21 10K compound collections.
Tox21 Assay Protocol Summary:
The CHO-K1 cells suspended in culture medium containing 10% FBS were dispensed at 1000 cells/ 3 ul/well in 1536-well white wall/solid bottom plates (Greiner Bio-One North America, NC) using a Multidrop Combi (Thermo Fisher Scientific Inc., Waltham, MA). After the assay plates were incubated at 37C overnight, 23 nl of compounds at 15 concentrations (from 5-48 columns) or positive control (from 1 to 4 columns) were transferred to the assay plates using a Pintool station (Wako, San Diego, CA) into each well resulting in a final DMSO concentration of 0.76%. After 3hr incubation at 37C, 1 uL/well Supplemented Lysis buffer (diluted 100 fold blocking reagent in lysis buffer) (HTRF Phospho-H2A.X (S139) Assay kit from Cisbio US Inc., Bedford, MA) was added using a Flying Reagent Dispenser (FRD) (Aurora Discovery, CA). After 10sec spin at 1000 rpm in a plate centrifuge, the assay plates were incubated at room temperature for 30 min. Then followed by the addition of 1 uL/well detection buffer (containing a mixture of two antibodies, one labeled with cryptate, Anti pH2AX (S139)-K and another labeled with d2, Anti H2AX-d2) using FRD. After incubation at room temperature for 24 hr, the time resolved fluorescence at excitation 320 nm and emissions at 665 nm and 620 nm was measured using an Envision plate reader (PerkinElmer, Waltham, MA).
Potency is read from the fitted curve at half-maximal effect.

Structure (SMILES)	Potency	activation (H2AX phosphorylation)
COc1ccnc(CS(=O)c2nc3ccc(OC(F)F)cc3[nH]2)c1OC (stereo not given)	inactive	–
CN1Cc2cc(C(=O)N3CCC(C4CCNCC4)CC3)ccc2NC(CC(=O)O)C1=O (stereo not given)	inactive	–
CC1(c2ccccc2)OC(C(=O)O)=CC1=O (stereo not given)	inactive	–
C[N+](C)(C)CCOC(=O)CCC(=O)OCC[N+](C)(C)C	inactive	–
CCCOC(C(=O)OC1CCN(C)CC1)(c1ccccc1)c1ccccc1	inactive	–
CCCCCCc1ccc(-c2ccc(C#N)cc2)cc1	inactive	–
CC1=CC=C(C(C)C)CC1	inactive	–
CN1C[C@H]2c3ccccc3Oc3ccc(Cl)cc3[C@@H]2C1	inactive	–
C=CC(=O)OCCOCCOC(=O)C=C	56.9 µM (active)	–
C[N+]1(CC2COC(c3ccccc3)(C3CCCCC3)O2)CCCCC1 (stereo not given)	inactive	–
CCC(=O)O[C@]1(C(=O)CCl)[C@@H](C)C[C@H]2[C@@H]3CCC4=CC(=O)C=C[C@]4(C)[C@@]3(F)[C@@H](O)C[C@@]21C	inactive	–
COc1ccc(C)cc1[N+](=O)[O-]	inactive	–
CC/C=C\CCOC(=O)CC	inactive	–
Clc1ccc(Cn2c(CN3CCCC3)nc3ccccc32)cc1	inactive	–
O=C1[C@H]2CCCC[C@H]2C(=O)N1CCCCN1CCN(c2nsc3ccccc23)CC1	inactive	–
COc1cc2nc(N3CCN(C(=O)C4COc5ccccc5O4)CC3)nc(N)c2cc1OC (stereo not given)	inactive	–
CCCCCCCCCCCC(=O)OC[C@@H](O)[C@H]1OC[C@H](OCCO)[C@H]1OCCO	inactive	–
OC(CN1CCC(Cc2ccc(F)cc2)CC1)c1ccc(Cl)cc1 (stereo not given)	inactive	–
O=C(O)CNCC(=O)O	–	4.61% [at 14 µM] (inactive)
CCCCNc1ccc(C(=O)OCCOCCOCCOCCOCCOCCOCCOCCOCCOC)cc1	inactive	–

Structure (SMILES)	Potency	activation (H2AX phosphorylation)
CC(=O)NO	inactive	–
Nc1c(CC(=O)O)cccc1C(=O)c1ccc(Br)cc1	inactive	–
Cc1cccc(Nc2ccccc2)c1	inactive	–
CCCCOC(=O)CCCCCCCC(=O)OCCCC	inactive	–
c1ccc(C(O[C@H]2CCCN(CCc3ccc4c(c3)OCO4)C2)c2ccccc2)cc1	inactive	–
CCOc1ccc(N=Nc2ccc(/C=C/c3ccc(N=Nc4ccc(OCC)cc4)cc3S(=O)(=O)O)c(S(=O)(=O)O)c2)cc1	inactive	–
O=[N+]([O-])c1ccc(NCCO)c(OCCO)c1	inactive	–
O=C(O)c1nc(Cl)c(Cl)c(Cl)c1Cl	inactive	–
Cc1cccc(C)c1NC(=O)CN(CC(=O)O)CC(=O)O	inactive	–
CN(C)c1ccc(/C=C/c2ccc([N+](=O)[O-])cc2)cc1	–	-1.3% [at 14 µM] (inactive)
CCC(C)O (stereo not given)	inactive	–
COC(=O)c1ccc(I)cc1S(=O)(=O)NC(=O)Nc1nc(C)nc(OC)n1	inactive	–
CCC(C)(C)CC	inactive	–
Cc1oc2c(NC(=O)c3c(Cl)cccc3Cl)cccc2c1C(C)(C)O	inactive	–
O=S(c1cc(Cl)cc(Cl)c1O)c1cc(Cl)cc(Cl)c1O	inactive	–
Nc1ccccc1S(=O)(=O)c1ccccc1	inactive	–
O=S(=O)(Oc1ccc(Cl)cc1)c1ccccc1	inactive	–
C/C=C/C(=O)CC	–	-0.233% [at 31.6 µM] (inactive)
COc1cccc(N(C)C(=S)Oc2ccc3c(c2)CCCC3)n1	inactive	–
O=[N+]([O-])c1cccc(S(=O)(=O)O)c1	inactive	–
